# Hits are enriched below; roughly 21% of the tested compounds scored in any of these assays.
# Pf growth 48h – inhibits P. falciparum growth in the first generation, 48 h; P. falciparum luciferase growth in erythrocytes, 48 h; hit rate 5.9% among 310,000; Potency, µM (doses to about 28.7 µM), for inactives: top-dose activity change, negative = inhibition, hits mostly inhibitors; note: potency is the fitted concentration of half-maximal effect; % is set by controls: 0 for no effect and ±100 for the full control effect
#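 Firefly luciferase activity from engineered P. falciparum reports growth; inhibitors lower the luminescent signal. Cultures contained 2% hematocrit erythrocytes at 0.1% final parasitemia.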
# Shiga toxin inh – blocks Shiga toxin action in Vero cells. inhibition, % at 38.7 µM. AID 2315. hit rate 9.2% among 290,000. Vero cells, Shiga toxin protein synthesis inhibition reporter; in the data active = inhibition mostly above about 28%, no sharp cut-off; inactive = mostly below about 43%; note: 0% is about no effect
# CHX counter – counter-screen for Shiga toxin inhibitors: cycloheximide protein synthesis inhibition; hit rate 12% among 300,000; max response, %; AID 2314; cell reporter, cycloheximide protein synthesis inhibition counterscreen; in the data active = max response mostly above about 13%, no sharp cut-off; inactive = mostly below about 14%; note: read at 38.3 µM for the half of the compounds with a filed dose; 0% is about no effect
# SARS PLP yeast – blocks SARS-CoV papain-like protease in a yeast assay; S. cerevisiae expressing SARS-CoV PLpro, growth rescue; Potency, µM (titrated, usually from 32.9 µM), for the others: top-dose activity, positive = growth rescue, most hits filed as activators; hit rate 0.19% among 330,000; calls by dose curve; note: potency is the fitted concentration of half-maximal effect; 0% is about no effect; nearly all actives have a fitted effect of over 55% in size
# NS1 function inh – blocks influenza NS1 protein function. Potency, µM (titrated, usually from 46.1 µM), without a hit: at the highest dose activity, positive = more growth. hit rate 0.4% among 270,000; calls by dose curve; note: potency is the fitted concentration of half-maximal effect; actives are rising curves; nearly all actives have a fitted effect of over 50% in size
#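 Recovery from NS1-induced slow growth read by OD600 in budding yeast switched to galactose assay medium (pH 6.0, -URA) at 1:100 dilution. Compound 23 nl per well; the matching strain lacking NS1 serves as control.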
# Pf growth 96h – P. falciparum growth inhibition at 96 hours; P. falciparum luciferase reporter growth, 96 h; Potency, µM (doses to about 28.7 µM), for the others: top-dose activity change, negative = inhibition, usual class: inhibitors; hit rate 6.9% among 320,000; note: potency is the fitted concentration of half-maximal effect; % is set by controls: 0 for no effect and ±100 for the full control effect
#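 Readout is luminescence from an integrated firefly luciferase in P. falciparum. Red cells, 2% hematocrit and 0.05% parasitemia final, were cultured with compound through two parasite generations (96 hours) at 37 C, 5% CO2.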
# * marks the source's active call; other numbers are inactive results; ? = inconclusive; . = not tested or not shown; [ ] = dose if it differs, or a comment. Unless noted, calls come from the whole dose curve; as a rule, active = well fitted inhibition curve with a large enough effect; inconclusive = small, poorly fitted or top-dose-only effect, or another doubt; inactive = no such curve, though single readings can be large or run the other way.
SMILES,Pf growth 48h,Shiga toxin inh,CHX counter,SARS PLP yeast,NS1 function inh,Pf growth 96h
S=C1NCCOCCOCCNC(=S)N2CCOCCOCCN1CCOCCOCC2,3%,-1,-6,-1%,.,-3%
CCOc1ccc(Nc2nc(N)nc(CN3CCN(c4ccccc4F)CC3)n2)cc1,?,-4,-1,-1%,.,6%
Cc1ccc(NC(=O)c2cc(C)nn2-c2ccccc2)cc1,.,-12,-1,-5%,0%,13µM*
O=C(NCc1cccnc1)/C(=C/c1ccco1)NC(=O)c1ccccc1,28%,14,-1,3%,7%,12µM*
O=C(Nc1ccc(Cl)c(Cl)c1)c1ccccc1,110%,.,.,1%,.,102%
COc1ccc(CCNC(=O)c2ccccc2NC(=O)CN2CCN(c3ccccc3O)CC2)cc1,10µM*,.,.,5%,.,7.4µM*
O=P(O)(O)OP(=O)(O)O,3.8µM*,.,.,.,-3%,?
CCCCSc1nc2sc3c(c2c(=O)n1-c1ccc(OC)cc1)CCN(C)C3,9.3µM*,-9,0,0%,6%,?
CCOc1ccc(C(=O)c2ccncc2)cc1,3%,17,10,0%,-11%,.
COCCNC(=O)c1cc(-c2cccs2)on1,109%,101*,34*,-4%,0%,11%
COc1ccc(NC(=O)CS(=O)CC(=O)Nc2ccc(OC)c(OC)c2)cc1 (stereo not drawn),.,3,1,0%,-6%,10%
CCCCOc1ccc(C(=O)NCCc2cccs2)cc1,403%,123*,43*,-6%,.,?
C/C(=N/NC(=O)c1cc(O)c(O)c(O)c1)c1ccc([N+](=O)[O-])cc1,9.3µM*,23,5,0%,.,33%
Cc1ccc(CN2CCN(CC(=O)N3CCc4ccccc4C3)C2=O)cc1,-6%,-28,-2,9%,-1%,17µM*
COc1ccnc(CS(=O)c2nc3cc(C(O)(F)F)ccc3[nH]2)c1OC (stereo not drawn),7%,7,6,-5%,2%,15%
Cc1ccccc1Nc1ncc(C#N)c(N)n1,14%,33*,16,1%,-3%,?
CCN(CC)C(=O)C1CCCN(c2ccc([N+](=O)[O-])cc2)C1 (stereo not drawn),3%,6,2,0%,-3%,1.7µM*
CN(Cc1cnccn1)Cc1ccccc1OCC(O)CN1CCc2ccccc2C1 (stereo not drawn),12µM*,47,1,0%,2%,14%
O=C(COC(=O)c1ccccc1)NC1CCCCCC1,.,.,.,-3%,.,.
O=C(NCc1ccco1)C1CCN(c2nc3ccccc3n2Cc2ccccc2F)CC1,.,2,22*,8%,-65%,-26%
COC(=O)c1ccc(N2CCN(CC(=O)c3ccc(-c4ccccc4)cc3)CC2)c([N+](=O)[O-])c1,12µM*,60*,85*,-8%,-59%,?
COc1ccc2nc(N=NC3=C(O)CC(C)(C)CC3=O)sc2c1,68%,44,28*,19%,-8%,93%
CCCCCCc1ccc(-c2ncc(N)cn2)cc1,297%,122*,60*,-22%,-3%,237%
O=C(Nc1ccccc1Cc1ccccc1)c1ccncc1,-5%,-11,5,-3%,-1%,111%
COc1ccc(S(=O)(=O)N(CC(=O)NCC2CCCO2)c2ccc(F)cc2)cc1OC (stereo not drawn),?,-7,1,-1%,5%,?
SMILES,Pf growth 48h,Shiga toxin inh,CHX counter,SARS PLP yeast,NS1 function inh,Pf growth 96h
c1ccc(CNc2c3c(nc4ncnn24)CCC3)cc1,0%,-6,-8,1%,-5%,30%
COCCN(CCOC)S(=O)(=O)c1ccc(C(=O)Nc2nnc(C3CC3)o2)cc1,-11%,-1,-3,1%,-8%,.
CC(NC(=O)[C@H](C)NC(=O)C1CC(=O)N(c2ccc3c(c2)OCO3)C1)c1ccccc1 (stereo partly drawn),25%,-4,-4,4%,15%,76%
O=C(Cc1ccccc1)N/N=C/c1cc(Br)c(Br)o1,2%,38*,43*,2%,-1%,59%
CC(C)Cn1c(N)c(C(=O)COC(=O)Cc2cccs2)c(=O)n(C)c1=O,17%,-6,-3,-4%,7%,31%
NNC(=O)C(=O)Nc1ccc(Cl)c(Cl)c1,6%,24,-2,0%,3%,24%
COC(=O)c1ccc(NC(=O)CCN2CCN(Cc3ccccc3)CC2)cc1,13µM*,-4,-3,-2%,-2%,-27%
COCCn1nnnc1C(c1cc2cc(C)ccc2[nH]c1=O)N1CCCCCC1 (stereo not drawn),10%,-3,-3,2%,-3%,-16%

# Source: PubChem
